# Assay outcomes as filed in PubChem BioAssay.
# An excerpt weighted towards active compounds, which were near 0.49% of everything screened.
# EPAC2 agonist – qHTS for Agonist of cAMP-regulated guanine nucleotide exchange factor 4 (EPAC2): primary screen. EPAC2 activation, biochemical qHTS; response scale: 100% = 6.5 mM cAMP response. Potency, µM (top dose mostly 154 µM), for inactives: at the top dose activation, usual class: activators. 0.079% of 360,000 active; also: nearly all actives have a fitted effect of over 50% in size
#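 Compounds were added across a concentration range to EPAC2 (100 nM), RAP1B-BODIPY-GDP (250 nM) and GDP (50 uM). After 5 min at room temperature, fluorescence was recorded at 5-min intervals for 30 min.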
# EPAC2 antagonist – qHTS for Antagonist of cAMP-regulated guanine nucleotide exchange factor 2 (EPAC2): primary screen; AID 720708, 2013; Rap guanine nucleotide exchange factor 4 (Homo sapiens), Q8WZA2; EPAC2 GEF exchange of Rap1B-BODIPY-GDP, fluorescence; Potency, µM (highest dose often 114 µM), without a hit: at the highest dose activity, negative = inhibition, actives largely listed as inhibitors; 0.18% of 360,000 active; also: % is scaled to controls: 0 for no effect and ±100 for the full control effect; nearly all actives have a fitted effect of over 45% in size
# EPAC1 agonist – qHTS for Agonist of cAMP-regulated guanine nucleotide exchange factor 3 (EPAC1): primary screen | Rap guanine nucleotide exchange factor 3 (Homo sapiens), O95398 | EPAC1 agonist qHTS, biochemical assay; response scale: 100% = response to 6.5 mM cAMP | Potency, µM (doses to about 154 µM), for inactives: at the top dose activation, hits mostly activators | 0.073% of 360,000 active | AID 720707, 2013; also: nearly all actives have a fitted effect of over 60% in size
#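 Nucleotide exchange by EPAC1 (100 nM) on Rap1B–BODIPY-GDP (250 nM) in the presence of 50 uM GDP is tracked fluorescently at 480/540 nm over 30 min. Signals are normalized to a 6.5 mM cAMP control.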
# USP1-UAF1 inh – Inhibitors of USP1/UAF1: Primary Screen; Ubiquitin carboxyl-terminal hydrolase 1 (Homo sapiens), O94782; Potency, µM (titrated, usually from 57.1 µM), inactives show at the top dose activity change, negative = inhibition, usual class: inhibitors; recombinant USP1/UAF1, Ub-Rhodamine cleavage fluorescence; 0.23% of 390,000 active; also: % is scaled to controls: 0 for no effect and ±100 for the full control effect; nearly all actives have a fitted effect of over 60% in size
# Target sequence (O94782 whole entry, looked up): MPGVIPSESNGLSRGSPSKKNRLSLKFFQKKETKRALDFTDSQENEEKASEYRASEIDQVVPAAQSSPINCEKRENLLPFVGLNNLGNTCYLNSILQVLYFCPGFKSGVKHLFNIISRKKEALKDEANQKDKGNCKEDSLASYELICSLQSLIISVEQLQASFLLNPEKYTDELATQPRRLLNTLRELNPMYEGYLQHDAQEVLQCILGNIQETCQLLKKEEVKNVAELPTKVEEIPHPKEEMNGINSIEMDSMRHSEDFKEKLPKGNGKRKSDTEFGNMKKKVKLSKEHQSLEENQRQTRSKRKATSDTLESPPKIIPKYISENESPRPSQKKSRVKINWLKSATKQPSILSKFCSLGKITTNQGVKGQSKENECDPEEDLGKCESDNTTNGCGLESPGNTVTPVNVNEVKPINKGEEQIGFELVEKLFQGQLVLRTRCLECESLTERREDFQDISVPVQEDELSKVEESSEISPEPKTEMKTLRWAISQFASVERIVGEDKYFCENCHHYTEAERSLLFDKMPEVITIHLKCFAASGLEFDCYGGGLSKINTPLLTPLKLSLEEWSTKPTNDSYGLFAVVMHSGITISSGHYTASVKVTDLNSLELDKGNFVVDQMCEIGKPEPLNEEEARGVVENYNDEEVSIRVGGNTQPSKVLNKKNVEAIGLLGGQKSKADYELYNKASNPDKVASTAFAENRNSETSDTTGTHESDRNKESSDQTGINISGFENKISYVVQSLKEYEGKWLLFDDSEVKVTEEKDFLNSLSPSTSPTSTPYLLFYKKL
#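 USP1/UAF1 complex (1 nM) preincubated 15 min at room temperature with compound, then Ub-Rho substrate (150 nM final) added. Kinetic fluorescence at 480/540 nm over 6 reads at 60 s intervals; 50 mM HEPES pH 7.8, 0.5 mM EDTA, 0.1 mg/ml BSA, 1 mM TCEP, 0.01% Tween-20.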
# EPAC1 antag – qHTS for Antagonist of cAMP-regulated guanine nucleotide exchange factor 3 (EPAC1): primary screen; Potency, µM (series often up to 115 µM), for the others: top-dose activity change, negative = inhibition, hits mostly inhibitors; EPAC1 GEF assay, Rap1b-BODIPY-GDP exchange fluorescence; 0.14% of 360,000 active;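 also: plate controls were vehicle for no effect and positive control for full effect; nearly all actives have a fitted effect of over 50% in size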
# Numbers without * were called inactive; i = inactive; u = inconclusive; x = no result given. Calls follow the shape of the dose curve; as a rule, active = well fitted curve in the direction sought with a large enough effect; inconclusive = small, poorly fitted or top-dose-only effect, or another doubt; inactive = no such curve, though single readings can be large; an effect the other way counts as inactive or inconclusive. Potency is read from the fitted curve at half-maximal effect.
SMILES,EPAC2 agonist,EPAC2 antagonist,EPAC1 agonist,USP1-UAF1 inh,EPAC1 antag
O=C1c2[nH]nc(-c3ccccc3O)c2C(c2ccc(Cl)cc2)N1CCc1ccccc1 (stereo not drawn),x,x,x,-12.4%,x
Cn1nnnc1SCCNCc1ccc(OCc2ccccc2Cl)cc1,x,x,x,-13.4%,x
CCN(CC)c1ccc(/C=C(\C#N)C(=O)NCc2ccccc2)cc1,7.6%,27.7%,100µM*,-23.1%,-1.7%
O=C(c1ccc(Nc2nc3ccccc3n3nnnc23)cc1)N1CCN(c2ccc(F)cc2)CC1,x,x,x,-16.2%,x
CC1CC1c1ccc(/C=C(\C#N)C(=O)Nc2ccc(Cl)cc2)o1 (stereo not drawn),21.6%,-1.4%,100µM*,-18.6%,10.1%
O=c1c(CO)cc(CO)cc(CO)c1O,8.1%,5.1%,7.2%,-1.2%,3.1%
CCCN(CC(=O)Nc1ccccc1C)C(=O)c1cc(C)oc1C,5.7%,6.1%,10.0%,-8.8%,9.6%
CCc1noc(C)c1C(=O)Nc1nc2c(C)cc(C)cc2s1,24.1%,-14.4%,89.1µM*,-10.0%,-24.6%
CCCCCCCCN1C(=O)[C@H](CC(=O)NCc2ccc(OC)c(OC)c2)C[C@@]2(C(=O)OCC)CCC=C12,-13.6%,u,-24.7%,x,-22.4%
Cc1ccc2c(c1)c(=O)c1c3n2CCN(C(=O)CCl)C3CC1 (stereo not drawn),-10.6%,13.8%,1.3%,31.6µM*,-12.7%
CCc1noc(-c2ccc(N3CCCCC3)c([N+](=O)[O-])c2)n1,x,x,x,-27.7%,x
O=C(CSc1nccn1Cc1ccco1)Nc1cc(C(F)(F)F)ccc1Cl,x,x,x,-14.2%,x
O=C1c2ccccc2C(=O)c2[nH]c(=O)[nH]c21,0.4%,-7.9%,-3.1%,28.2µM*,7.1%
C=CCOc1c(Br)cc(/C=N/O)cc1OCC,-10.0%,u,-3.1%,-17.2%,-10.2%
Cc1cc(C)c2nc(C)cc(Nc3ccc(C(=O)NCCO)cc3)c2c1,6.2%,20µM*,-10.4%,-20.9%,-2.1%
N#CC1=C2SCN(C3CCCCC3)CN2C(=O)CC1c1c(F)cccc1Cl (stereo not drawn),x,x,x,31.6µM*,x
CCN1CCc2c(sc(NC(=O)c3ccc(S(=O)(=O)N(CC)c4ccccc4)cc3)c2C(N)=O)C1,-124.4%,-11.8%,24.2%,28.2µM*,u
CC(=O)Nc1cccc(C(=O)/C=C/c2ccc(N(C)C)cc2)c1,6.4%,40.3%,-3.7%,5.62µM*,23.3%
COc1ccc([N+](=O)[O-])cc1NC(=S)Nc1ccccc1,7.94µM*,6.3%,0.0%,-26.3%,-2.0%
O=C(NCc1cccc(C(F)(F)F)c1)c1cccc2c1C(=O)c1ccc(N3CCC(Cc4ccccc4)CC3)cc1S2(=O)=O,-35.0%,45.1%,-47.8%,25.1µM*,9.7%
COc1ccc(C(NC(=O)c2cc(OC)ccc2OC)c2ccccc2)cc1 (stereo not drawn),10.7%,44.7µM*,11.8%,-11.5%,-23.7%
COc1ccc(OC)c(/C=C2\SC(=S)N(Cc3cccnc3)C2=O)c1,112µM*,9.9%,9.3%,-17.5%,3.6%
O=C(Cn1ccc(=O)[nH]c1=O)NCCO,-0.4%,7.5%,-9.1%,-15.7%,15.6%
O=C(NC1(O)C(=O)c2ccccc2C1=O)c1c(Cl)cccc1Cl,29.2%,u,-3.4%,28.2µM*,50.1µM*
CCCC(=O)NC1=C(Cl)C(=O)c2ccccc2C1=O,-0.6%,-0.5%,15.1%,17.8µM*,-10.5%
SMILES,EPAC2 agonist,EPAC2 antagonist,EPAC1 agonist,USP1-UAF1 inh,EPAC1 antag
Cc1ccc(C(=O)N/C(=C\c2ccc(-c3ccccc3[N+](=O)[O-])o2)C(=O)NCCCN(C)C)cc1,14.9%,0.8%,0.8%,28.2µM*,10.5%
CN(C)CC/C=C1/c2ccccc2Sc2c(O)cc(Cl)cc21,10.0%,35.5µM*,0.8%,-15.6%,-0.8%
Nc1ccc(-c2c3ccc(=O)cc-3oc3cc(O)ccc23)c(C(=O)O)c1,126µM*,199.3%,100µM*,28.2µM*,160.4%
CCOc1ccc(-n2c(C)cc(C(=O)CCl)c2C)cc1,9.2%,8.91µM*,0.8%,-23.6%,-22.3%
N#C/C(=C/c1cccn1-c1cccc(C(=O)O)c1)c1ccc(Cl)cc1,-1.9%,39.8µM*,-9.4%,-16.1%,-12.0%
Cc1ccccc1Cn1c(CN2CCC(C(=O)NCc3cccnc3)CC2)cc2ccccc21,x,x,x,-8.6%,x
CCc1ccc(NS(=O)(=O)c2[nH]ncc2C(=O)OC)cc1,x,x,x,-14.1%,x
O=c1cc2oc3cc(O)c(O)cc3c(-c3ccccc3[N+](=O)[O-])c-2cc1O,5.3%,u,0.4%,u,79.4µM*
CC(=O)c1ccc2c3c(cccc13)CC2,0.1%,7.7%,-1.5%,-20.0%,1.7%
CCCCCCc1cc2cc(-c3nnc(-c4cc(OC)c(OC)c(OC)c4)o3)c(=O)oc2cc1O,u,58.5%,7.8%,65.8%,5.4%
FC(F)(F)c1ccccc1Cc1c(-c2ccc(Cl)cc2)nc2ccc(Cl)cn12,-0.3%,56.2µM*,8.1%,x,-19.7%
NNc1nc(C(F)(F)F)nc2ccccc12,0.7%,5.3%,4.5%,-4.2%,2.0%
CCOC(=O)c1cc(-c2ccc(/C=C3/C(=O)N(c4ccc(C(=O)O)cc4)N=C3C)o2)ccc1Cl,1.9%,2.6%,6.6%,-25.3%,35.5µM*
Cc1cccc(C)c1-n1c(C)cc(/C=N\Nc2ccc([N+](=O)[O-])cn2)c1C,3.98µM*,-1.6%,-17.8%,-14.1%,-0.9%
Nc1c2c(=O)[nH]c(O)cc2nn1-c1ccccc1,10.4%,7.5%,13.3%,u,89.1µM*
O=C1c2cccnc2C(=O)N1CO,2.1%,-0.3%,4.9%,-16.1%,-7.2%
CN(C)c1ccc(C(=O)/C=C/c2cccnc2)cc1,1.5%,-0.4%,2.8%,-4.2%,-10.5%
COC(=O)c1ccc(-n2c(C)cc(C(=O)COC(=O)C3=COCCO3)c2C)cc1,-5.2%,-0.3%,9.4%,-30.8%,2.2%
CCOc1ccc(CCNC(=O)Cn2c(C)c3cnn(-c4ccccc4)c(=O)c3c2C)cc1,x,x,x,-14.6%,x
O=c1n(Cc2ccccc2)nc2n1-c1cc(Cl)ccc1OC2,x,x,x,-13.4%,x
O=[N+]([O-])CC(c1ccc(F)cc1)c1c[nH]c2ccccc12 (stereo not drawn),18.6%,u,2.5%,-22.5%,-16.8%
COCOc1cccc(CN2CCC2(C)C(=O)Nc2ccc(C)c(O)c2)c1 (stereo not drawn),7.1%,-25.2%,-9.4%,x,-17.8%
